According to PubChem BioAssay AID1851 (National Center for Advancing Translational Sciences (NCATS), 2009):
The whole screen tested about 16,000 compounds, of which about 2,600 (16%) were called active. Inconclusive results (about 20%) are left out. Calls come from the whole dose curve; as a rule, active = well fitted curve in the direction sought with a large enough effect; inconclusive = small, poorly fitted or top-dose-only effect, or effect the other way; inactive = no such curve, though single readings can be large or run the other way. The list is a sample of the results.

These compounds were tested against Cytochrome P450 2D6 (Homo sapiens) (UniProt P10635) (assay: Cytochrome panel assay with activity outcomes). Details: recombinant CYP, pro-luciferin dealkylation, luminescence, p450-cyp2d6; series mostly up to 57.1 µM.
Cytochrome P450 2D6 (Homo sapiens), sequence (P10635 whole entry, looked up): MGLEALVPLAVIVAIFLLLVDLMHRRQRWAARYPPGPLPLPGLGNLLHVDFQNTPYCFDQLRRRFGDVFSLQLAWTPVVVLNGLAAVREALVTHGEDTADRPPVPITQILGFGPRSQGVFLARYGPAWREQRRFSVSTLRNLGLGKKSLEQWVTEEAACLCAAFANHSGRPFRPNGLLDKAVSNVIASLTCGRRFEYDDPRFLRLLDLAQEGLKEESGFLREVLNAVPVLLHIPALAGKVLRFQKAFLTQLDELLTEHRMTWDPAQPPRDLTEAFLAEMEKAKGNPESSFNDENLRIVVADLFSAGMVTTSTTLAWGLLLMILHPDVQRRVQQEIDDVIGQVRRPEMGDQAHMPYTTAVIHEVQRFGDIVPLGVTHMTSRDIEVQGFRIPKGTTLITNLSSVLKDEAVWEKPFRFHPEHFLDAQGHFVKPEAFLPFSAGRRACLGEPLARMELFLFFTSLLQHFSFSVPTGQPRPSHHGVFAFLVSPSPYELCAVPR
% is set by controls: 0 for no effect and ±100 for the full control effect.

AC50, active:
COc1ccc2[nH]cc(CCNc3ncncc3-c3ccccc3C)c2c1 1.26 µM, Cc1ccccc1-c1ccc2ncnc(NCc3cccs3)c2c1 10 µM, O=C(NCCc1cccs1)C1CC(c2c(Cl)cccc2Cl)=NO1 (configuration not stated) 5.01 µM, O=c1oc2ccccc2cc1-c1csc(NN=C2CCCCC2)n1 2.82 µM, CCOCCCN1CC(C(=O)NCCc2ccc(C)cc2)CC1=O (configuration not stated) 3.55 µM, CN(Cc1ccco1)c1ncnc2ccc(-c3ccc4c(c3)OCO4)cc12 1.58 µM, CN(C)c1ccc(-c2cncnc2N(C)Cc2ccco2)cc1 12.6 µM, CCCCCOC(=O)c1c(N)n(CCOC)c2nc3ccccc3nc12 25.1 µM

AC50, inactive:
CCNC(=S)NNC(=O)c1cc(CC(C)C)nc2ccccc12, COc1ccc(N2C(=O)c3ccccc3NC2c2ccc(OC)c(CSc3ccccn3)c2)cc1 (configuration not stated), COc1ncc2nc(-c3cn(C)c4ccccc34)c(=O)n(Cc3ccc(F)cc3)c2n1, C[C@@H]1c2cccc(O)c2C(O)=C2C(=O)[C@@]3(O)C(O)=C(C(N)=O)C(=O)[C@@H](N(C)C)[C@@H]3[C@@H](O)[C@@H]21, COc1ccc([C@H]2Sc3ccccc3N(CCN(C)C)C(=O)[C@H]2OC(C)=O)cc1, CC1(C)OC(C(N)=O)C(C(N)=O)O1 (configuration not stated), Cc1c(C)c2c(c(C)c1O)CC[C@@](C)(CCC[C@@H](C)CCC[C@@H](C)CCCC(C)C)O2, CS(=O)(=O)N1CCC[C@@]2(CCN(C(=O)Nc3ccccc3)C2)C1, CCC(CC)c1nnc(NC(=O)COc2ccc3c(C)cc(=O)oc3c2)s1, Cc1cc2ccccc2c(=O)n1CC(=O)NCC(=O)N1CCCC1, COc1ccc(-n2c(=O)c(C)nc3cnc(OC)nc32)cc1, C[C@@H](C[N+](C)(C)C)OC(N)=O, CC(C)CC(=O)Nc1ccc2c(c1)oc1ccccc12, N[C@H](C(=O)O)[C@@H]1C[C@@H]1C(=O)O, C=CCCCCCCCCC(=O)Nc1c[nH]c(=O)[nH]c1=O, COc1ccc(Cc2nnc(NC(=O)CSc3ccc(C)cc3)s2)cc1OC, CC(C)(C)NC[C@H](O)COc1cccc2c1CCC(=O)N2, Cc1noc(C)c1C(=O)N1CCC2(CCCN(c3ccncc3)C2)CC1, CS(=O)(=O)N1CCC2(CC1)CN(c1cccc(-c3ccccc3)c1)C2, O=C1C2CCC(C(O)C2)N1Cc1ccccc1 (configuration not stated), CCNc1ncc2nc(CCc3ccccc3)c(=O)n(Cc3cccc(OC)c3)c2n1, CCOC(=O)/C(C#N)=C\c1ccc(OCC(=O)Nc2ccc(C)cc2C)c(OC)c1, c1ccc(CSc2nnc([C@@H]3CCCN3)o2)cc1

activity, negative = inhibition, inactive:
COC(=O)[C@]1(C)CCC(c2ccc(C)cc2)=C(CC(=O)O)C1 13.4% [at 11.4 µM]
